Experimental data as given in the supplement of paper PMC6555819.

Tests used:
Experiment in all cases: PBM binding z-score (relative to random genomic background probes); higher = stronger binding; sequences stand for … in GC…GCGATTGACAGCGTAGAATGAAGG
[1] = test system: FXR:RXRa (NR concentration 270 nM, RXRa partner concentration 90 nM)
Summary of the method: (§1)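 The probes on custom Agilent 4×180K protein-binding microarrays were double-stranded, with 34-nt variable regions bearing direct-repeat seeds, single-nucleotide variants, half-site ablations and random human genomic background sequences. Incubation lasted 1 h with ligand-free nuclear receptor dimers in PBS pH 7.4, 2% milk, 0.02% Triton X-100, 1 mM DTT, 0.2 mg/mL BSA and 0.4 mg/ml salmon testes DNA. Antibodies against each partner (one per run) detected bound dimers, and fluorescence scans were regression-normalized. Binding z-scores take the random background probes as reference.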

[2] = test system: LXRa:RXRa (NR concentration 270 nM, RXRa partner concentration 90 nM)
Summary of the method: as §1

[3] = test system: LXRa homodimer (NR concentration 270 nM)
Summary of the method: as §1

[4] = test system: LXRb:RXRa (NR concentration 270 nM, RXRa partner concentration 90 nM)
Summary of the method: as §1

[5] = test system: LXRb homodimer (NR concentration 270 nM)
Summary of the method: as §1

[6] = test system: PPARa:RXRa (NR concentration 270 nM, RXRa partner concentration 90 nM)
Summary of the method: as §1

[7] = test system: PPARg:RXRa (NR concentration 180 nM, RXRa partner concentration 90 nM)
Summary of the method: as §1

[8] = test system: PPARg:RXRa 270nM:90nM, anti-RXR (NR concentration 270 nM, RXRa partner concentration 90 nM)
Summary of the method: as §1

[9] = test system: PPARg:RXRa 30nM:10nM, anti-RXR (NR concentration 30 nM, RXRa partner concentration 10 nM)
Summary of the method: as §1

[10] = test system: PPARg:RXRa 90nM:30nM, anti-RXR (NR concentration 90 nM, RXRa partner concentration 30 nM)
Summary of the method: as §1

[11] = test system: PPARg:RXRa DBDmut IVT, anti-RXR (DBD mutation: RXRa K156A/R161A, NR concentration 270 nM, RXRa partner concentration 90 nM)
Summary of the method: as §1

[12] = test system: PPARg:RXRa IVT, anti-PPARg (NR concentration 270 nM, RXRa partner concentration 90 nM)
Summary of the method: as §1

[13] = test system: PPARg DBDmut:RXRa IVT, anti-PPARg (DBD mutation: PPARg1 K132A/R137A, NR concentration 270 nM, RXRa partner concentration 90 nM)
Summary of the method: as §1

[14] = test system: PPARg DBDmut IVT, anti-PPARg (DBD mutation: PPARg1 K132A/R137A, NR concentration 270 nM)
Summary of the method: as §1

[15] = test system: PPARg homodimer (NR concentration 180 nM)
Summary of the method: as §1

[16] = test system: PXR:RXRa (NR concentration 270 nM, RXRa partner concentration 90 nM)
Summary of the method: as §1

[17] = test system: PXR homodimer (NR concentration 270 nM)
Summary of the method: as §1

[18] = test system: RARa:RXR (NR concentration 270 nM, RXRa partner concentration 90 nM)
Summary of the method: as §1

[19] = test system: RARa homodimer (NR concentration 270 nM)
Summary of the method: as §1

[20] = test system: RARb:RXRa (NR concentration 270 nM, RXRa partner concentration 90 nM)
Summary of the method: as §1

| Sequence | PBM binding z-score [1] | PBM binding z-score [2] | PBM binding z-score [3] | PBM binding z-score [4] | PBM binding z-score [5] | PBM binding z-score [6] | PBM binding z-score [7] | PBM binding z-score [8] | PBM binding z-score [9] | PBM binding z-score [10] | PBM binding z-score [11] | PBM binding z-score [12] | PBM binding z-score [13] | PBM binding z-score [14] | PBM binding z-score [15] | PBM binding z-score [16] | PBM binding z-score [17] | PBM binding z-score [18] | PBM binding z-score [19] | PBM binding z-score [20] |
| --- | --- | --- | --- | --- | --- | --- | --- | --- | --- | --- | --- | --- | --- | --- | --- | --- | --- | --- | --- | --- |
| ATACCAAGGTGACCGTGAGGTCGTTGATACTAAC | 3.38 | 2.05 | 0.765 | 2.02 | -0.023 | 2.4 | 1.44 | 1.39 | 0.228 | 0.726 | 1.21 | 2.77 | 0.39 | 0.266 | 1.4 | 3.8 | 1.45 | 3.05 | 0.22 | 2.46 |
| CAAACTAGGTCAAATGTCAAAGTCGAGCCAACCA | 5.99 | 4.61 | 1.45 | 3.78 | 1.49 | 6.77 | 11.8 | 9.72 | 9.92 | 10.8 | 8.77 | 8.6 | 1.94 | 1.58 | 2.71 | 3.16 | 0.325 | 4.96 | 1.02 | 4.26 |
| ATATGTAGGTTAGCTGTGGTCATTCAGACTAGGC | 0.89 | 1.93 | 0.212 | 0.643 | 0.0822 | 2.29 | 3.3 | 2.79 | 0.838 | 1.89 | 6.97 | 6.07 | 2.72 | 2.03 | 1.37 | 1.3 | 0.0563 | 1.3 | 0.467 | 1.2 |
| CAAACTAGGGCAAAGGTCAAAGTCGAGCCAACCA | 7.07 | 6.32 | 4.3 | 6.01 | 1.82 | 7.48 | 13.2 | 10.9 | 12.2 | 12.5 | 7.98 | 8.53 | 3.73 | 2.63 | 4.12 | 5.98 | 1.29 | 7.53 | 1.54 | 5.15 |
| AGTCAAAGTTCAGGACGAGGTTACGTAAAGCACG | 4.83 | 4.65 | 2.06 | 2.7 | 0.273 | 3.73 | 5.02 | 4.89 | 2.32 | 4.2 | -0.0298 | 2.22 | 0.501 | 0.266 | 2.73 | 4.73 | 2.59 | 4.38 | 1.13 | 4.46 |
| ACTCGGAGGAGAAAGGTCAGAGCTACGCCAGTGA | 2.6 | 3.16 | 0.746 | 2.72 | -0.215 | 3.8 | 3.76 | 4.3 | 2.61 | 4.29 | 0.262 | 1.73 | -0.454 | -0.291 | 2.29 | 3.09 | 0.0761 | 3.7 | 1.26 | 3.93 |
| ATCTCTAAGTAAAGTTCAGTGAAAGATCGATAGA | 1.27 | 1.99 | 1.87 | 1.23 | 0.906 | 1.66 | 1.4 | 2.92 | 1.3 | 2.75 | 0.19 | 0.648 | 1.26 | 1.06 | 1.44 | 2.03 | 1.8 | 1.34 | 1.77 | 2.63 |
| CTCGAATGGTCGGTTGAGGTGAGTATACGGATAA | 0.27 | -0.395 | -0.272 | -0.377 | -0.349 | -0.259 | -0.0607 | -0.192 | -0.213 | -0.0856 | -0.784 | 0.126 | 0.733 | 0.405 | -0.164 | -0.105 | -0.022 | 0.211 | -0.0787 | 0.283 |
| TCATATTGGTAAAGGTGAAAGTCGAACGATATGA | 0.751 | 1.1 | -0.299 | 1.19 | 0.0352 | 2.58 | 1.89 | 3.8 | 3.95 | 3.9 | 1.58 | 1.69 | 0.994 | 1.2 | 1.15 | 0.712 | -0.162 | 1.25 | 0.406 | 1.94 |
| CATACAGGGTCAGCTAGGCCAGAGTTGGGACGGC | 4.25 | 2.86 | -0.145 | 2.06 | 0.341 | 4.17 | 3.24 | 2.97 | 0.45 | 1.6 | 1.33 | 2.34 | 0.63 | 0.195 | 0.968 | 1.85 | -0.0328 | 2.78 | 0.28 | 4.17 |
| TAGCCTAGGTCATGCGGGCAAGTATAGTGTCGGC | 4.44 | 3.3 | 0.517 | 1.94 | -0.137 | 3.73 | 2.32 | 2.59 | 0.322 | 1.54 | 1.66 | 3.02 | 0.235 | -0.248 | 1.39 | 1.45 | -0.333 | 2.21 | 0.228 | 3.83 |
| ATCTCTAGGTAAAAGTTCAGAGAATCCCGAGGAT | 1.14 | 1.55 | 1.43 | 1.03 | 0.872 | 4.35 | 8.44 | 7.88 | 7.79 | 9.43 | 2.03 | 3.83 | 1.22 | 1.3 | 1.38 | 1.99 | 1.55 | 1.76 | 1.49 | 2.5 |
| ACTTACGGGTCAACGAGGGTATAGCACGCGTATA | 6.96 | 4.31 | 0.258 | 3.79 | 0.591 | 5.61 | 5.35 | 5.06 | 1.72 | 3.63 | 2.86 | 3.73 | 1.66 | 1.29 | 2.05 | 4.29 | 1.09 | 4.78 | 0.643 | 4.05 |
| ATCTCTAGATAACCAAGTTCAGTGAATGCCGAAC | 0.0637 | 0.348 | 0.591 | 0.348 | 0.0515 | -0.00769 | 0.236 | -0.141 | 0.124 | -0.0247 | -0.316 | 0.0781 | 0.627 | 0.782 | 0.44 | 1.1 | 1.09 | 0.424 | 0.885 | 0.556 |
